HTT aggregate: reduces HttQ103-GFP aggregates in PC12 cells | PC12 HttQ103-GFP aggregates, Acumen cytometry, 40 h | Potency, µM (doses to about 46.1 µM), most hits filed as inhibitors | hit rate 1.1% among 220,000 | AID 1688; further: nearly all actives have a fitted effect of over 60% in size
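Using laser scanning cytometry, GFP-positive aggregates were counted after lysis of PC12 cells induced with 100 nM tebufenozide to express HTT exon 1 Q103–GFP. Compounds were tested in titration.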
HTT ATP protect: Huntington cell model cytoprotection by ATP luminescence; Potency, µM (titrated, usually from 56.4 µM), most hits filed as activators; hit rate 0.14% among 230,000; AID 1471; PC12 HTT-Q103 induced, cytoprotection, ATP luminescence, 40 h; further: nearly all actives have a fitted effect of over 45% in size
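PC12 cells stably carrying ecdysone-inducible Htt exon 1 (Q103)–GFP were induced with 100 nM tebufenozide (final) alongside library compounds in a dose series. Cytoprotection was scored as retained ATP by ATPlite luminescence.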
ERK EGF block: EGF-driven ERK pathway inhibition | HEK293-V1b, EGF-stimulated phospho-ERK AlphaScreen | Potency, µM (series often up to 11.5 µM), usual class: inhibitors | hit rate 0.41% among 130,000 | AID 1454; further: nearly all actives have a fitted effect of over 55% in size
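Homogeneous cell-based phospho-ERK assay: HEK293/V1b cells in 1% FBS, compound 30 min then EGF 5 min, AlphaScreen luminescence. Activity normalized between DMSO and 25 nM EGF controls; AC50 from Hill modelling.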
NPSR antagonist: blocks cAMP signaling of the human neuropeptide S receptor. AID 1461. Potency, µM (doses to about 38.3 µM), most hits filed as inhibitors. CHO-NPSR cells, cAMP TR-FRET, antagonist mode. hit rate 1% among 220,000; further: nearly all actives have a fitted effect of over 50% in size
Target sequence (Q6W5P4 whole entry, looked up): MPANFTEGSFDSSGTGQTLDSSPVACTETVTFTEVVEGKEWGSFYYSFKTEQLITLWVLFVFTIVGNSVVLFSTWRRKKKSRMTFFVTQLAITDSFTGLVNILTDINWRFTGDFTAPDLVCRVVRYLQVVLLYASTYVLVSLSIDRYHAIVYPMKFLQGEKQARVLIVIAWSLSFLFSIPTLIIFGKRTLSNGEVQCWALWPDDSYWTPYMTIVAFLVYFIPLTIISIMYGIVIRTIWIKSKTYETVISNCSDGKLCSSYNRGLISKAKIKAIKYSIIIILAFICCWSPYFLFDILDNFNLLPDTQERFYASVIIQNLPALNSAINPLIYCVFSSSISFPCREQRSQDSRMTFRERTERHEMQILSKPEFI
IMPase Li cell: IMPase inhibition in cells with lithium potentiation; AID 1457; hit rate 0.35% among 210,000; Potency, µM (doses to about 59.4 µM), actives largely listed as inhibitors; CHO-M1 cells, IP1 TR-FRET (IP-One), carbachol + lithium;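 further: IP1 builds up when IMPase is blocked and the TR-FRET signal falls; nearly all actives have a fitted effect of over 50% in size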
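CHO-M1, 2000 cells/well, 16–30 h culture; cpd + low Li+, 30 min 37C; lysis with d2-IP1/Eu-anti-IP1 Ab, 10 min RT; TR-FRET 665/620 ratio and 620 channel; AC50 via Hill.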
Numbers stand for hits; [ ] = remark or other dose. Sampled rows, rich in hits. Any-hit rate of the full collection: about 1.9%. The call rests on the fitted dose curve; in most records, active means well fitted curve in the direction sought with a large enough effect; inconclusive means small, poorly fitted or top-dose-only effect, or another doubt; inactive means no such curve, though single readings can be large; an effect the other way counts as inactive or inconclusive.

For CCOC(=O)c1c(NC(=O)/C=C\C(=O)O)sc(C)c1-c1ccccc1 the results were HTT aggregate inconclusive, HTT ATP protect inconclusive, ERK EGF block inactive, NPSR antagonist inactive and IMPase Li cell inactive.
Screening Clc1ccc(CSc2nnc(-c3ccncc3)o2)cc1 returned HTT aggregate 10µM, HTT ATP protect inactive, NPSR antagonist inactive and IMPase Li cell inactive.
`Cc1ccccc1N1C(=O)c2cc(N)ccc2N/C1=C\F` gave HTT aggregate inactive and HTT ATP protect inactive.
For CSc1ccccc1-c1n[nH]c(=S)o1 the results were HTT aggregate inactive, HTT ATP protect inactive[10 µM], ERK EGF block inactive, NPSR antagonist 4µM and IMPase Li cell 10µM.
Screening Cc1c(CCOC(=O)c2cc([N+](=O)[O-])cc([N+](=O)[O-])c2)sc[n+]1CC(=O)c1ccccc1 returned HTT aggregate inactive, HTT ATP protect inactive, ERK EGF block inactive, NPSR antagonist 10µM and IMPase Li cell inactive.
Screening CCOc1cc(CNc2ccc(N(C)C)cc2)cc(Br)c1OCC(=O)NC(C)(C)C returned HTT aggregate inactive, HTT ATP protect inactive[10 µM], NPSR antagonist 10µM and IMPase Li cell inactive.
CN(C)c1ccc(N=Cc2ccco2)cc1 was read as HTT aggregate inactive[9.22 µM], HTT ATP protect inactive, NPSR antagonist 7.9µM and IMPase Li cell inactive.
`O=C1C=CC(=O)c2c(O)c(Cl)c(Cl)c(O)c21` gave ERK EGF block inconclusive and IMPase Li cell inactive.
Screening CCOC(=O)c1ccc(-c2c(C(=O)OCC)oc3cc(O)c(CC)cc3c2=O)o1 returned HTT aggregate 5.62µM, HTT ATP protect inactive[0.074 µM], NPSR antagonist inconclusive and IMPase Li cell inactive.
`Cc1cccc(NC(=O)c2cc3c([nH]c4ccccc43)c(C)n2)c1C` gave HTT aggregate inactive, HTT ATP protect inactive[10 µM], ERK EGF block inactive, NPSR antagonist inactive and IMPase Li cell inactive.
Screening C=CCn1c(NC(=O)c2ccccc2Cl)c(C#N)c2nc3ccccc3nc21 returned HTT aggregate 15.8µM, HTT ATP protect inactive, NPSR antagonist inactive and IMPase Li cell inactive.
O=[N+]([O-])c1ccc(C[n+]2cccc3c4ccccc4ccc32)cc1 was read as HTT aggregate inactive, HTT ATP protect inconclusive, ERK EGF block inactive, NPSR antagonist inactive and IMPase Li cell inactive.
Screening CCN(CC)S(=O)(=O)c1ccc(Oc2ccc(S(=O)(=O)N(CC)CC)cc2)cc1 returned HTT aggregate 2.8µM, HTT ATP protect inactive, NPSR antagonist inactive and IMPase Li cell inactive.
COCCn1c(=O)c(-c2ccccc2)nc2cnc(Oc3ccc(OC)cc3)nc21 was read as HTT ATP protect inactive and IMPase Li cell inactive.
COc1ccc(C2CC(c3ccc4ccccc4c3)=NN2C(=O)CNC2CCCCC2)cc1 (centres undefined) was read as HTT aggregate inactive, HTT ATP protect inactive, ERK EGF block inactive, NPSR antagonist inconclusive and IMPase Li cell inactive.
`Cc1cccc([C@H]2[C@@H]3C=CC(C)C[C@@H]3C(=O)N2Cc2ccccc2)c1` (some centres undefined) gave IMPase Li cell inactive.
For O=C(c1ccncc1)N1CCC2(CC1)CN(c1cccc(-c3ccccc3)c1)C2 the results were HTT ATP protect inactive, ERK EGF block inactive and IMPase Li cell inactive.
Screening CCOC(=O)c1c(C)n(-c2ccc(C)cc2)c2c(CC(C)=O)c(Br)c(OC)c(O)c12 returned HTT aggregate inactive, HTT ATP protect inactive, NPSR antagonist 10µM and IMPase Li cell inactive.
For COc1ccc(CCNC(=O)c2cc(-c3cccs3)on2)cc1OC the results were HTT aggregate inactive, HTT ATP protect 3.5µM, NPSR antagonist inactive and IMPase Li cell inactive.
Brc1ccc2ncnc(Nc3ccc(N4CCOCC4)cc3)c2c1 was read as HTT aggregate 8.9µM, HTT ATP protect inactive, NPSR antagonist inactive and IMPase Li cell inactive.
`Cc1ccnc(N2C(=O)c3cccc4c([N+](=O)[O-])ccc(c34)C2=O)c1` gave HTT aggregate 18µM, HTT ATP protect inactive[10 µM], NPSR antagonist 10µM and IMPase Li cell inactive.
